Compound activity deposited in PubChem BioAssay by several laboratories.
ugtP null kill: compounds lethal to S. aureus RN4220 ugtP deletion mutant; growth inhibition, % (no concentration beside the values); 330,000 tested, 0.54% active; AID 1259309; OD600 growth, 16 h; in the data active = growth inhibition above about 68%;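 also: plate controls were untreated wells for no effect and antibiotic for full effect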
Mtb bLac sens: beta-lactam sensitization of Mtb H37Rv. 330,000 tested, 0.27% active. M. tuberculosis H37Rv growth with meropenem, percent inhibition. inhibition, % at 25 µM; call rule not given here;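 also: growth measured after seven days incubation then overnight dye step; 0% = bacteria only wells and 100% = bacteria with antibiotic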
BioA inh: BioA (M. tuberculosis) enzyme inhibition. purified M. tuberculosis BioA enzyme, plate reader. inhibition, % at 9.99 µM. 360,000 tested, 0.096% active. AID 602481; in the data active = inhibition above about 40%; inconclusive = no clear call, values can overlap the other calls
PfHsp40 rescue: rescue of PfHsp40-mediated yeast toxicity | S. cerevisiae expressing PfHsp40, growth rescue, ATP luminescence | growth rescue, % at 12.5 µM | 340,000 tested, 0.68% active | AID 504582; in the data active = growth rescue above about 28%, passing the limit was not always enough; inconclusive = no clear call, values can overlap the other calls;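 also: yeast W303a lacking pdr1 and pdr3 grown in galactose medium; growth measured after three days at 30 °C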
Sa RN4220 lethal: S. aureus RN4220 growth inhibition | OD600, 16 h | inhibition, % (no concentration beside the values) | 330,000 tested, 0.33% active; in the data active = inhibition above about 85%;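 also: plate controls were untreated cells for no effect and reference antibiotic for full effect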
The depositor's hits bear a star; ? = inconclusive; . = not tested or not shown. Sampled rows, rich in hits. Any-hit rate of the full collection: about 0.9%.

SMILES	ugtP null kill	Mtb bLac sens	BioA inh	PfHsp40 rescue	Sa RN4220 lethal
C=CC[C@@H](Cc1ccc(F)cc1)C(=O)OC[C@H]1CCCN1C(=O)[C@@H](CC=C)CC(=O)N[C@H](CO)Cc1ccccc1	.	-2	-2	15	.
O=C(O)c1cc[c]([Hg][Cl])cc1	.	100	4	575*	.
O=C(C1=CC(C2CC2)CC(OCCCCO)O1)N1CCN(Cc2ccccc2)CC1 (stereo not given)	1	.	.	.	6
CCOc1ccccc1N1CCN(C(=O)c2cc(-c3cc(OC)ccc3OC)nc3ccccc23)CC1	-5	9	-1	31*	13
CC(=O)OCC1=C(C(=O)O)N2C(=O)C(NC(=O)C(C)Cn3nc(C)c(Cl)c3C)C2SC1 (stereo not given)	101*	18	.	-1	100*
COc1ccc(NN=C(C#N)C(N)=O)cc1	1	.	.	.	8
Cn1c(SCC(=O)Nc2nc3ccccc3s2)nnc1-c1ccccc1	9	15	-1	-1	0
CCc1ccc(S(=O)(=O)/N=C2/C=C(Sc3ncn[nH]3)C(=O)c3ccccc32)cc1	.	12	.	179*	.
CCCCOc1ccc(C(=O)NCCC(=O)NCCCC(=O)OCC)cc1	-4	1	.	0	2
Cc1nn2c(-c3ccncc3)nnc2c2ccccc12	0	1	-1	57*	5
CC(C)Cn1c(N)c(C(=O)COC(=O)C2Cc3ccccc3CN2S(C)(=O)=O)c(=O)n(C)c1=O (stereo not given)	-3	-2	-1	50*	2
COC(=O)c1cc(NCc2ccccc2F)ccc1N1CCOCC1	12	-6	.	-1	5
CC(C)(C)CN1C(N)=NCC1Cc1ccc(O)cc1 (stereo not given)	-1	.	.	.	7
CCCCCCCCCCC(=O)NNC(=O)c1c(O)c2ccccc2n(CC)c1=O	99*	0	.	.	97*
COc1ccc(C=c2sc(=CC(=O)c3ccc(C)cc3)[nH]c2=O)c(OC)c1	89*	.	.	.	-4
O=C(NC(=S)Nc1ccccc1N1CCCC1)c1ccc([N+](=O)[O-])cc1	42	-3	.	2	2
Cc1cc(C(=O)NN=Cc2sc(N3CCOCC3)nc2-c2ccccc2)c(C)o1	95*	.	.	.	94*
CCCN(Cc1cc2cc(C)ccc2[nH]c1=O)C(=O)c1cccc(OC)c1	-1	-11	0	0	-2
O=C1C(Cc2ccccc2)NCCCCC(c2ccc(Cl)cc2)N1Cc1ccc(Cl)cc1 (stereo not given)	12	.	.	.	1
CC1CN(C(C)CO)C(=O)c2cccc(NS(=O)(=O)c3cccs3)c2OC1CN(C)Cc1ccncc1 (stereo not given)	-10	.	.	.	2
COc1ccc(C2CC(=O)c3cnc(NC(=O)c4ccco4)nc3C2)cc1 (stereo not given)	8	4	3	2	-4
Cc1cc(C(=O)OC2C(Cc3ccccc3)NS(=O)(=O)C3CC4C=C[C@]23O4)ccc1[N+](=O)[O-] (stereo not given in full)	-13	.	.	.	2
C=CCn1c(=O)c(C(=O)NCCc2ccccc2)c(O)c2ccccc21	28	0	-1	94*	8
C=CCn1c(=O)c(C(=O)Nc2ccc(C)cn2)c(O)c2ccccc21	100*	92	-1	1	96*
Cc1cc(O)cc(OC2OC(CO)C(O)C(O)C2O)c1 (stereo not given)	3	.	.	.	8
SMILES	ugtP null kill	Mtb bLac sens	BioA inh	PfHsp40 rescue	Sa RN4220 lethal
CCCCCCCN1N=C(C)C(C(=O)c2ccccc2)C1=O (stereo not given)	22	17	1	381*	42
CCOC(=O)C1Oc2ccccc2C(c2ccc(OC)cc2)=C1C(=O)OC (stereo not given)	34	.	0	1	4
CCCNC(=O)N1C2=NC(C(=O)OC)=C(C(=O)OC)C3N(Cc4ccccc4)c4ccccc4[C@]23CC1CO (stereo not given in full)	3	.	.	.	2
Cc1cc(C)c2sc(NC(=O)c3ccc([N+](=O)[O-])o3)nc2c1	47	99	0	0	61
COc1ccc(C2C(=C(O)c3ccc4c(c3)CC(C)O4)C(=O)C(=O)N2CCN2CCOCC2)cc1 (stereo not given)	-2	.	.	.	2
COc1cc(/C=N/NC(=O)c2cc(-c3c(C)nn(-c4ccccc4)c3C)n[nH]2)ccc1O	.	94	1	1	.
O=[N+]([O-])c1ccc(C2=NN(CCO)C(=Nc3ccc(OC(F)(F)F)cc3)SC2)cc1	-24	-2	.	53*	5
O=C(C1=CC(C2CC2)CC(OCc2ccc(CO)cc2)O1)N1CCN(Cc2ccccc2)CC1 (stereo not given)	0	.	.	.	5
CSc1cccc(NC(=O)/C=C/c2cccc(Cl)c2)c1	-18	97	-1	245*	14
CCCCCCCCC(=O)NNC(=O)c1c(O)c2ccccc2n(CCC)c1=O	98*	1	.	0	98*
O=C(CSc1ccc(-c2ccccn2)nn1)N1CCCc2ccccc21	3	63	-1	473*	10
O=S(=O)(CCSc1nc2ccccc2o1)c1nc2ccccc2s1	11	96	-1	10	19
CCOc1ccc(CCNC(=O)c2c(C)noc2C)cc1OCC	2	-6	0	43*	1
COC(=O)[C@@]12CCCCN1C(c1ccc(-c3cc(C(C)=O)cs3)c(OC)c1)C1C(=O)N(C)C(=O)C12 (stereo not given in full)	5	.	.	.	4
CCOC(=O)C1=C(C)Nc2sc(C(=O)c3ccc(OC)cc3)c(N)c2C1c1ccc(C(=O)OC)cc1 (stereo not given)	39	94	-2	-1	-1
Cc1ccccc1Oc1nc(-c2ccccn2)nc2ccccc12	9	90	0	245*	8
COC(=O)c1ccc(C23CC4(C2)C(CN(Cc2cccnc2)C4c2ccccc2)C3c2ccccc2)cc1 (stereo not given)	1	.	.	.	-5
COC(=O)c1ccc(Oc2ccc(C(C)(C)C)cc2)c([N+](=O)[O-])c1	95*	22	.	0	-15
O=C(c1ccc2c(c1)OCO2)N(Cc1cccs1)C1(C(=O)NC2CCCCC2)CCCCC1	-10	0	.	68*	9
O=C(O)C/C(=C\c1ccc(Cl)cc1)c1nc2ccccc2o1	-13	1	-1	135*	18
CCOc1cccc(/C=N/NC(=O)c2cc(-c3cccn3C)n[nH]2)c1O	.	5	.	36*	.
S=C(NN=Cc1ccccc1Cl)Nc1ccccc1	91*	.	.	.	-3
O=C(NCc1nc2ccccc2[nH]1)C1=CC(c2ccc(C(F)(F)F)cc2)CC(OCc2ccc(CO)cc2)O1 (stereo not given)	12	.	.	.	19
O=c1cc(CSc2ccc(Cl)cc2)nc(-c2ccccc2)[nH]1	-5	3	.	-1	12
COc1ccc(C2C=CCN(C(=O)c3ccccc3)CC(=O)N2Cc2ccc(F)cc2)cc1 (stereo not given)	4	.	.	.	9
COc1ccc2sc(-c3ccccc3OC)c(-c3ccc(OCCN(C)C)cc3)c2c1	88*	.	-1	-1	2
Cc1csc2nc(O)c(C(=O)NC3CCCCC3)c(=O)n12	2	-2	-1	165*	6
